Screening results deposited in PubChem by Broad Institute.
esBAF inh – Bmi1 luciferase reporter increase in mESCs, primary screen, esBAF inhibitor project, mouse ES cells, Bmi1 luciferase knock-in, single point; 24 h; 100% = twice the neutral-well signal; AID 602393, 2012; actives 2% (n = 350,000); reporter increase, % at 12.5 µM; in the data active = activation above about 40%;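 note: a rise in the Bmi1 reporter signal indicates esBAF inhibition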
HSF1 activator – HSF-1 activators, primary screen, NIH3T3-HGL cells, MG132 stress, luminescence, single point; activation, % at 9 µM; actives 1.7% (n = 300,000); NIH3T3-HGL HSF-1 luciferase reporter, 8 h; 100% = twice DMSO control signal;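 active = mean replicate activation of at least 50% with a set share of replicates each reaching 50%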
HSF1 inh – HSF1 inhibitors in luciferase reporter cells, primary screen, cell-based, NIH3T3, luminescence. NIH3T3-HGL HSE-luciferase, MG132-induced, luminescence 8 h; hits give low values. activity change, negative = inhibition, % at 7.5 µM (by protocol). actives 0.77% (n = 300,000);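 active = more than half of replicate wells show activity change below -50%, luminescence cut by over half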;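 note: luciferase reports HSF-1 transcriptional activity via heat shock element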
Vif imaging – HIV Vif self-association inhibitors, primary screen, imaging, HEK293T, single point | HEK293T cells, Vif self-association by quenched fluorescence, 24 h | inhibition, % at 7.49 µM | actives 0.35% (n = 340,000) | AID 602346, 2012; in the data active = inhibition above about 50%, passing the limit was not always enough
A number is an active result; . = inactive; ? = inconclusive; / = not tested or not shown. In the library only some 3.4% were active in any assay of this set; here they are far more common.

SMILES | esBAF inh | HSF1 activator | HSF1 inh | Vif imaging
Cc1cc(C(=O)Nc2cccc3c2O[C@@H](CN(C)C(=O)Nc2c(C)noc2C)[C@H](C)CN([C@H](C)CO)C3=O)n(C)n1 | . | / | / | /
Cc1ccccc1C(=O)Oc1ccc(-c2csnn2)cc1 | 51 | . | . | .
O=[N+]([O-])c1cccc(-c2cn(-c3ccccc3)c(=S)[nH]2)c1 | . | 74 | . | .
COCC(=O)Nc1ccc2c(c1)C(=O)N(C)C[C@@H](OC)[C@@H](C)CN(Cc1ccncc1)[C@H](C)CO2 | . | / | / | /
Cc1ccc(C)c(CNC(=O)Nc2ccccc2)c1 | 50.6 | 57.3 | . | .
c1ccc(COc2cccc(CN3CCN(c4ccccn4)CC3)c2)cc1 | . | . | -55 | .
O=C(c1ccc2c(c1)OCO2)N(CC1CCCO1)C1(C(=O)NC2CCCC2)CCCCC1 (configuration not stated) | . | . | . | 69
CCOC(=O)Nc1oc2ccccc2c(=O)c1CN1CCOCC1 | . | . | . | 53.7
Cc1ccccc1NC(=O)c1cc2ccccc2o1 | 47 | . | . | .
COC(=O)c1sc(NC(=O)/C=C/c2ccc(C)o2)nc1C | / | 57 | . | .
Cc1c(Cc2ccccc2)sc(/N=C/c2c(O)ccc3ccccc23)c1C(N)=O | / | . | -57.6 | .
Cc1ccn2c(=O)nc(SCC(=O)c3ccccc3)nc2c1 | 42.3 | . | . | .
CCCC(=O)Nc1ccc2c(c1)C(=O)N(C)C[C@H](OC)[C@@H](C)CN(Cc1ccccc1F)[C@@H](C)CO2 | . | / | / | /
CC(=O)c1ccc(NC(=O)CCc2c(C)nn(-c3ccc(N4CCOCC4)nn3)c2C)cc1 | . | . | . | .
COc1cccc(O)c1CN1CCC(C(=O)Nc2ccc(Oc3cccnc3)cc2)CC1 | . | . | . | .
CN(C)CCCNC(=O)C[C@H]1CC[C@@H]2[C@@H](COc3ccc(NC(=O)NC4CCCC4)cc3C(=O)N2C)O1 | . | / | / | /
C[C@@H]1CN([C@@H](C)CO)C(=O)c2cc(C#CC3(O)CCCC3)cnc2O[C@H]1CN(C)Cc1cccnc1 | . | / | / | /
C[C@@H]1CCCCO[C@H](CN(C)Cc2ccc(C(=O)O)cc2)[C@H](C)CN([C@H](C)CO)C(=O)c2cc(NC(=O)Nc3ccc4c(c3)OCO4)ccc2O1 | . | / | / | /
COc1ccc(-n2c(-c3ccc(F)cc3)cnc2SCC(=O)NCc2ccco2)cc1 | . | . | -54 | .
N#C/C(=C\c1cn(Cc2ccccc2)c2ccccc12)C(=O)NCc1ccco1 | / | 75 | . | .
Cc1cccc(-n2ncc3c(NCCCN4CCCC4=O)ncnc32)c1 | / | . | . | .
Nc1nc2c(s1)CCc1c-2cnn1-c1ccccc1 | . | 72 | . | /
C[C@H](CO)N1C[C@H](C)[C@H](CN(C)Cc2ccccc2)Oc2ncc(C3=CCCCC3)cc2C1=O | . | / | / | /
O=C(Cc1ccccc1)Nc1nnc(-c2ccco2)s1 | 47.9 | / | / | .
CC(C)NC(=O)Nc1cccc2c1O[C@H](CN(C)C(=O)Nc1cccc3ccccc13)[C@@H](C)CN([C@@H](C)CO)C2=O | . | / | / | /
SMILES | esBAF inh | HSF1 activator | HSF1 inh | Vif imaging
CC(C)NC(=O)Nc1ccc2c(c1)C(=O)N([C@H](C)CO)C[C@@H](C)[C@@H](CN(C)C(=O)C1CCCCC1)OCCCC[C@H](C)O2 | . | / | / | /
Cc1c(-c2ccccc2)[n+](=O)c2c(n1[O-])CCC2 | . | . | -87 | .
COc1ccccc1S(=O)(=O)N[C@@H]1CC[C@H](CCn2cc(C3CC3)nn2)O[C@@H]1CO | . | / | / | /
COc1ccc(NC(=O)c2ccc3c(c2)n(C)c(=O)n3C)cc1 | . | . | . | /
C/C=C/c1ccc([C@H]2[C@@H](C#N)N(c3ncc(CC)s3)[C@@H]2CO)cc1 | . | / | / | /
CN(C)CCCNC(=O)C[C@@H]1CC[C@@H]2[C@@H](COc3ccc(NC(=O)c4cccc(F)c4)cc3C(=O)N2C)O1 | . | / | / | /
COc1ccc(-c2sc3ccc(N4CCOCC4)cc3c2-c2ccc(O)cc2)cc1 | . | / | / | /
C/C(=N\Nc1ccc([N+](=O)[O-])cc1)c1cccc(N)c1 | 84.9 | . | . | .
Cc1ccc(CCNC(=O)Cn2cccc2)cc1 | . | 52 | . | .
O=C(Nc1cc(Br)ccc1O)c1cc(-c2ccccc2)on1 | . | . | . | .
O=C(O)C(=O)Nc1ccc(NC(=O)C(c2ccccc2)c2ccccc2)cc1 | . | . | -55 | .
Cc1cccnc1NC(=S)NC(=O)c1oc2ccccc2c1C | 73.8 | . | . | .
Cc1nnc(N/N=C/c2ccccc2O)n1N | / | 71.3 | . | .
COc1ccc(NC(=O)Nc2ccc3c(c2)C(=O)N([C@@H](C)CO)C[C@@H](C)[C@H](CN(C)C)OCCCC[C@@H](C)O3)cc1 | . | / | / | /
Fc1ccc(-c2cc(-c3ccccc3)nc(-n3cccn3)n2)cc1 | . | . | -68.7 | .
CO[C@@H]1CN(C)C(=O)c2ccc(NS(=O)(=O)c3ccc(C)cc3)cc2OC[C@H](C)N(C(=O)NC(C)C)C[C@@H]1C | . | / | / | /
CC(=O)Nc1ccc(NC(=O)Nc2ccc(C)cc2C)cc1 | / | . | . | .
CCOC(=O)c1c(C)n(C)c2ccc(OC)c(NC(=O)CN3CCSCC3)c12 | . | . | -91 | /
Cc1nc(Sc2ccc(Br)cc2)c(C#N)c(C)c1[N+](=O)[O-] | . | 128 | . | .
CO[C@@H]1CN(C)C(=O)c2ccc(NC(=O)c3ccc(F)cc3)cc2OC[C@@H](C)N(C(=O)CN(C)C)C[C@@H]1C | . | / | / | /
c1ccc2oc(SCc3nc4ccccc4s3)nc2c1 | / | 67 | . | .
CC1CCN(CCCNC(=O)c2ccc3c(=O)n(CCc4ccccc4)c(=O)[nH]c3c2)CC1 | . | . | . | 52
COC(=O)c1c(C)[nH]c(C(=O)OCc2ccc(F)cc2)c1C | 46 | . | . | .
Cc1ccc(-n2c([O-])nc(-[n+]3ccccc3)c2C=O)cc1 | . | . | . | 51
O=C(C[C@H]1CC[C@@H]2[C@H](COC[C@@H](O)CN2C(=O)Nc2ccc(F)cc2)O1)NC1Cc2ccccc2C1 | . | / | / | /
SMILES | esBAF inh | HSF1 activator | HSF1 inh | Vif imaging
COc1cccc(CNC(=O)Cn2cccc2C(=O)c2ccccc2C)c1 | ? | . | . | .
NS(=O)(=O)c1ccc(CCNC(=O)c2ccc(C#CC3(O)CCCCC3)cc2)cc1 | / | . | -53.9 | .
CSc1nc(-c2ccc(Cl)cc2)nn1S(=O)(=O)c1ccc(Cl)cc1 | 47 | . | . | .
CCOC(=O)c1c(NCC(C)C)c2ccccc2[nH]c1=O | . | . | . | .
C[C@@H]1CN([C@@H](C)CO)C(=O)c2cc(C#Cc3cccc(F)c3)cnc2O[C@@H]1CN(C)C(=O)C1CCCCC1 | . | / | / | /
CCCCc1ccc(-c2csc(/C(C#N)=C\c3ccco3)n2)cc1 | / | . | . | 51
Cc1sc(NC(=O)c2ccco2)c(CN2CCN(c3ccccn3)CC2)c1C | . | . | . | .
CNC(=O)C[C@@H]1CC[C@H]2[C@H](COc3ccc(NC(=O)NC(C)C)cc3C(=O)N2C)O1 | . | / | / | /
CCOC(=O)c1ccc2[nH]c3ccccc3c2c1 | 62 | . | . | .
